Results filed as inconclusive are left out. The source made the active and inactive calls. The call rests on the fitted dose curve; in most records, active means well fitted activation curve with a large enough effect; inconclusive means small, poorly fitted or top-dose-only effect; inactive means no such curve, though single readings can be large or run the other way.
target: Rap guanine nucleotide exchange factor 4 (Homo sapiens) (UniProt Q8WZA2); assay: Confirmatory qHTS for agonist of cAMP-regulated guanine nucleotide exchange factor 4 (EPAC2) (AID 1645884); details: EPAC2 GEF activity, Rap1B-BODIPY-GDP fluorescence; series mostly up to 154 µM; activation: at the top concentration;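 further: nucleotide exchange releases bodipy-GDP from Rap1 and this lowers its fluorescence; nearly all actives have a fitted effect of over 65% in size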
Sequence (Q8WZA2 whole entry, looked up): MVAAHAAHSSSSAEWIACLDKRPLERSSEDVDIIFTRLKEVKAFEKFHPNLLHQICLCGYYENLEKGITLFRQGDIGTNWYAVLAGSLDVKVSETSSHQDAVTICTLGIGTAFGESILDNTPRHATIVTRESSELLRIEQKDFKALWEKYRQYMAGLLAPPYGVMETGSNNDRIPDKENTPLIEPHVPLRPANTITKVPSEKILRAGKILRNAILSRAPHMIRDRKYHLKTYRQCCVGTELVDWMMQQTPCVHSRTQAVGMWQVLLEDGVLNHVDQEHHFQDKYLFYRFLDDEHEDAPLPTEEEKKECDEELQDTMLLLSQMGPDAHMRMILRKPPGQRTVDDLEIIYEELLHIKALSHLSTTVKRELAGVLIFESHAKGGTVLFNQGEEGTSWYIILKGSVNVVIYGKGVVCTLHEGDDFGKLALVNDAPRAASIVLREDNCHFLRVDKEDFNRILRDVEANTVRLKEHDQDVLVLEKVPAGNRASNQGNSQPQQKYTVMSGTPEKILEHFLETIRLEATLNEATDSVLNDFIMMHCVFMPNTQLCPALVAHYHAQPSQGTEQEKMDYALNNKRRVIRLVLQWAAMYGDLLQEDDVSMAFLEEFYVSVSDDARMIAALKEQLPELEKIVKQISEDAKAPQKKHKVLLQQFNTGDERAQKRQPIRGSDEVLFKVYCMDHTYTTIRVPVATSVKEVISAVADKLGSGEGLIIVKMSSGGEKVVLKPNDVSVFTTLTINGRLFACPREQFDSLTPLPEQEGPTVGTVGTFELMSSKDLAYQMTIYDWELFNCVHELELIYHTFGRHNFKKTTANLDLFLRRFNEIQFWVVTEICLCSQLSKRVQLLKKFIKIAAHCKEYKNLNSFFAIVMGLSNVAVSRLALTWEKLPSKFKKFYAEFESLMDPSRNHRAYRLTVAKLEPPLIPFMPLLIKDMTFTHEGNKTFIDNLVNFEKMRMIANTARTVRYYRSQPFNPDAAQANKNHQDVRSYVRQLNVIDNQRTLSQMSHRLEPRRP
On the % scale 0 is the no-effect control and ±100 the full control effect; potency means the concentration at half of the fitted maximal effect.

activation, inactive:
COc1ccc(C2c3ccsc3CCN2C(C)=O)cc1 (centres undefined) 5.95%
CCC(C)(C)NC(=O)C(c1ccccn1)N(C(=O)c1csnn1)C1CCCCC1 (centres undefined) 1.37%
O=C1CCC/C(=N/NC(=O)c2sc3ccccc3c2Cl)C1 5.61%
COC(=O)c1ccccc1NC(=O)c1nn(-c2ccc(OC)cc2)c(=O)c2c1c1ccccc1n2C -18.7% [at 83.8 µM, percent relative to cAMP agonist control]
CCOC(=O)C1=C(CC)OC(N)=C(C#N)C1c1ccc(OC)c(OC)c1OC (centres undefined) -0.762% [at 17.1 µM, percent relative to cAMP agonist control]
Cc1cccn2cc(CCNC(=O)c3ccco3)nc12 4.04% [at 17.1 µM, percent relative to cAMP agonist control]
COC(=O)c1ccc2nc(-c3ccccc3)c(Cc3ccccc3C(F)(F)F)n2c1 -20.9%
Cc1cc(-c2nn(-c3ccccc3F)cc2CN2CCCC(O)C2)c(C)s1 (centres undefined) 2.57% [at 17.1 µM, percent relative to cAMP agonist control]
O=c1[nH][nH]c(-c2ccccc2O)c1C(C[N+](=O)[O-])c1ccc(Cl)cc1Cl (centres undefined) 4.84%
COc1cccc2c1OC1(C)CC2/C(=C(\C)O)C(=O)N1 (centres undefined) 4.68%
COc1ccc(S(=O)(=O)NC(CCSC)C(=O)NC2CCCCC2)cc1 (centres undefined) -1.6%
CSc1ccccc1C(=O)Nc1ccc(C)cc1C -2.17% [at 17.1 µM, percent relative to cAMP agonist control]
Cc1c2cn[nH]c(=O)c2c(C)n1-c1ccccc1 8.56%
Cc1[nH][nH]c(=O)c1C(c1c(C)[nH][nH]c1=O)c1cn(Cc2cccc3ccccc23)c2ccccc12 10.3% [at 83.8 µM, percent relative to cAMP agonist control]
CCc1ccccc1N(C)S(=O)(=O)c1ccc2[nH]cc(C(=O)N3CCc4ccccc43)c(=O)c2c1 -2.56% [at 17.1 µM, percent relative to cAMP agonist control]
O=C1C2CCCN2C(c2ccccc2F)N1c1cccc(Cl)c1 (centres undefined) 0.711% [at 17.1 µM, percent relative to cAMP agonist control]
CC(=O)NNC(=O)c1sc(=S)n2c1[nH]c(=O)c1sccc12 -10.5%
Cc1ccc(C2CC(=O)Oc3cc(C)c(Br)c(C)c32)cc1 (centres undefined) 13.6%
O=C(O)c1ccc(N/N=C/c2cccc(C(F)(F)F)c2)cc1 7.82%
CC(=O)Nc1cc(C(=O)NCc2ccco2)ccc1Sc1ccc(C)cc1 3.77% [at 17.1 µM, percent relative to cAMP agonist control]
O=C(C1=C(O)C(=O)N(c2nc3ccc(Cl)cc3s2)C1c1ccco1)c1ccco1 (centres undefined) -50.7%
CC1(C(=O)NS(=O)(=O)c2ccc3c(c2)CCO3)CCN1C(=O)C1(c2ccc(Cl)cc2)CCC1 (centres undefined) 1.36% [at 17.1 µM, percent relative to cAMP agonist control]
COc1ccc(N(C(=O)c2ccco2)S(=O)(=O)c2cc(OC)ccc2OC)cc1 0%
COc1ccc(S(=O)(=O)N2CCCCC2)cc1C(C)C -3.27%
Cc1ccccc1N=C(c1ccccc1)C1C(=O)c2ccccc2C1=O 8.41% [at 17.1 µM, percent relative to cAMP agonist control]
CSc1ccc(/C=N/NC(=O)CN2CCN(Cc3ccc(Cl)cc3)CC2)cc1 -19.5%
CCOC(=O)c1c(NC(=O)c2ccccc2OCC)sc2c1CCC(CC)C2 (centres undefined) 8.35% [at 83.8 µM, percent relative to cAMP agonist control]
CCOC(=O)C1=CCN(S(=O)(=O)c2ccc(C)cc2)C1c1cccc(Cl)c1 (centres undefined) 10.9%

Potency, active:
CCN(CC)c1ccc2cc(C(C)=O)c(=O)oc2c1 100 µM
